Assay results taken from PubChem BioAssay (NCATS).
Results filed as inconclusive are left out. Entries that show only a call come without a potency. A number with no mark means an inactive call. Activity calls are given as the source filed them. Calls follow the shape of the dose curve; as a rule, active = well fitted cell-killing curve with a large enough effect; inconclusive = small, poorly fitted or top-dose-only effect, or effect the other way; inactive = flat fitted curve, though single readings scatter.

Columns and labels:
Experiment in all cases: Primary qHTS to identify gynecologic anti-cancer compounds using libraries of approved drugs and bioactive compounds (AID 1345084); also: nearly all actives have a fitted effect of over 55% in size
C33A = conditions: Gynecologic cancer cell panel viability, ATPlite luminescence, 48 h; series mostly up to 57.5 µM
How it was run: (§1)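 Cells, 1,000 per well, plated 16 h, then exposed 48 h at 37 C to compounds. Viability by ATPlite luminescence after 15 min at room temperature.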

CAOV3 = conditions: Gynecologic cancer cell panel viability, ATPlite luminescence, 48 h; series mostly up to 57.5 µM
How it was run: as §1

Es-2 = conditions: Gynecologic cancer cell panel viability, ATPlite luminescence, 48 h; series mostly up to 57.5 µM
How it was run: as §1

HeLa = conditions: Gynecologic cancer cell panel viability, ATPlite luminescence, 48 h; series mostly up to 57.5 µM
How it was run: as §1

Hek293T = conditions: Gynecologic cancer cell panel viability, ATPlite luminescence, 48 h, control line for the selectivity index; series mostly up to 57.5 µM
How it was run: as §1

OV90 = conditions: Gynecologic cancer cell panel viability, ATPlite luminescence, 48 h; series mostly up to 57.5 µM
How it was run: as §1

CASKI = conditions: Gynecologic cancer cell panel viability, ATPlite luminescence, 48 h; series mostly up to 57.5 µM
How it was run: as §1

JEG-3 = conditions: Gynecologic cancer cell panel viability, ATPlite luminescence, 48 h; series mostly up to 57.5 µM
How it was run: as §1
Potency is read from the fitted curve at half-maximal effect.

| SMILES | Potency (C33A) | Potency (CAOV3) | Potency (Es-2) | Potency (HeLa) | Potency (Hek293T) | Potency (OV90) | Potency (CASKI) | Potency (JEG-3) |
| --- | --- | --- | --- | --- | --- | --- | --- | --- |
| CC(O)(C(=O)C1CC1(CO)COC1OC(CO)C(O)C(O)C1O)C1C(O)CC2C3CC=C4CC(O)CC(O)C4(C)C3C(O)CC21C (stereo unspecified) | 0.562 µM (active) | 1.78 µM (active) | 0.891 µM (active) | 1.41 µM (active) | 1.41 µM (active) | 4.47 µM (active) |  |  |
| CC1CC(=O)C2=C(C1)C1OC1C1(O)C2C(=O)c2cccc(O)c2C1O (stereo unspecified) | inactive | inactive |  |  | inactive | inactive | inactive |  |
| Cc1nc2ccc(CN(C)c3ccc(C(=O)NC(CCC(=O)O)C(=O)O)s3)cc2c(=O)[nH]1 (stereo unspecified) | inactive | inactive |  |  | inactive | inactive | inactive |  |
| FC(F)(F)c1ccccc1-c1cc(C(F)(F)F)c2nc(C3=NOC4(CCCCC4)C3)[nH]c2c1 | inactive | inactive | inactive | inactive | inactive | inactive |  | inactive |
| Cc1nc(N2CCN(C(=O)c3ccco3)CC2)c2c3c(sc2n1)CCCC3 | inactive | inactive | inactive | inactive | inactive | inactive |  | inactive |
| COc1ccccc1S(=O)(=O)Nc1ccc2c(c1)CN(C)C(=O)N2 | inactive | inactive |  |  | inactive | inactive | inactive | inactive |
| CC1(C)CCC(C)(C)c2cc(C#Cc3ccc(C(=O)O)cc3)ccc21 | inactive | inactive | inactive | inactive | inactive | inactive |  | inactive |
| CC(C)c1ccc(NC(=O)c2cccs2)c(-c2nc3ccccc3[nH]c2=O)c1 | inactive | inactive | inactive | inactive | inactive | inactive |  | inactive |
| CC(F)(F)CN1CCOc2c(nn(-c3ccccc3Cl)c2-c2ccc(Cl)cc2)C1=O | inactive | inactive | inactive | inactive | inactive | inactive |  | inactive |
| O=C(c1ccc(OC(F)F)c(C#Cc2ccccn2)c1)N1Cc2cccnc2C1 | inactive | inactive |  |  | inactive | inactive | inactive | inactive |
| CCCSc1nc(N[C@@H]2C[C@H]2c2ccc(F)c(F)c2)c2nnn([C@@H]3C[C@H](OCCO)[C@@H](O)[C@H]3O)c2n1 | inactive | inactive | inactive | inactive | inactive | inactive |  | inactive |
| Nc1nc(Cl)nc2c1ncn2C1OC(CO)C(O)C1F (stereo unspecified) | inactive | 0.631 µM (active) |  | inactive |  | inactive | 3.98 µM (active) |  |
| Nc1ncnc2c1nc(Cl)n2C1OC2COP(=O)(O)OC2C1O (stereo unspecified) | 7.94 µM (active) | 5.62 µM (active) | 10 µM (active) | 11.2 µM (active) | 10 µM (active) |  |  | 15.8 µM (active) |
| N#C/C(=C1\Nc2ccccc2S1)c1ccnc(NCCc2cccnc2)n1 | inactive | inactive |  |  |  | inactive | inactive | inactive |
| O=C(C1CCCCC1)N(CCN1CCN(c2ccccc2O)CC1)c1ccccn1 | inactive | inactive | inactive | inactive | inactive | inactive |  | inactive |
| CCc1cnc(N2CCC(c3nc(COc4ccc(-n5cnnn5)cc4)cs3)CC2)nc1 | inactive | inactive |  | inactive |  | inactive | inactive | inactive |
| COc1cc2ncnc(Nc3ccc(O)c(Br)c3)c2cc1OC | inactive | inactive | inactive | inactive | inactive | inactive |  | inactive |
| Nc1nc2c(ncn2C2OC3COP(=O)(O)OC3C2O)c(=O)[nH]1 (stereo unspecified) | inactive | inactive | inactive | inactive | inactive |  |  | inactive |
| CC[C@H](C(=O)Nc1ccccc1N1CCCC1)c1ccccc1 | inactive | inactive |  |  | inactive | inactive | inactive | inactive |
| Fc1ccc(CN2CCC(Nc3ccc(C(F)(F)F)nn3)CC2)cc1F | inactive | inactive | inactive | inactive | inactive | inactive |  | inactive |
| C=C1CC(=O)C2OC2(C)CC2OC(=O)C(=C)C2C(O)C1OC(=O)/C(C)=C\C (stereo unspecified) | inactive | inactive |  | inactive |  | inactive | inactive | inactive |

| SMILES | Potency (C33A) | Potency (CAOV3) | Potency (Es-2) | Potency (HeLa) | Potency (Hek293T) | Potency (OV90) | Potency (CASKI) | Potency (JEG-3) |
| --- | --- | --- | --- | --- | --- | --- | --- | --- |
| C/C(=C\Cc1c(O)c(Cl)c(C)c(C=O)c1O)CC/C=C(\C)[C@H]1CC(=O)C(C)(C)O1 | inactive | inactive |  |  | inactive | inactive | inactive |  |
| Cn1ncc(Cl)c1-c1cc(C(=O)N[C@H](CN)Cc2ccc(F)c(F)c2)sc1Cl | 5.62 µM (active) | inactive | inactive | inactive |  |  |  | inactive |
| C=C[C@@]12COC(=O)C(=C)[C@@H]1[C@@H](O)[C@H](C(=C)C(=O)OC)[C@@H](O)C2 | inactive | inactive |  |  | inactive | inactive | inactive |  |
| C=C1C(=O)OC2CC(C)=C(C(C)CCCOC(C)=O)C(OC(=O)CC(C)CC)C12 (stereo unspecified) | inactive | inactive |  | inactive |  | inactive | inactive |  |
| Cc1cc(C)c2c(c1)C(N(Cc1cc(C(F)(F)F)cc(C(F)(F)F)c1)c1nnn(C)n1)CCCN2CC1CCC(C(=O)O)CC1 (stereo unspecified) | inactive | inactive |  |  | inactive | inactive | inactive | inactive |
| CC1(C)SCCN(S(=O)(=O)c2ccc(Oc3ccncc3)cc2)[C@H]1C(=O)NO | inactive | inactive | inactive | inactive | inactive | inactive |  | inactive |
| C=C[C@@]1(C)CCC2C(=CCC3[C@]2(C)CCC[C@@]3(C)C(=O)O)C1 (stereo partly specified) | inactive | inactive | inactive | inactive | inactive | inactive |  | inactive |
| CC#C[C@@H](CC(=O)O)c1ccc(OCc2cccc(-c3ccc(C(F)(F)F)cc3)c2)cc1 | inactive | inactive |  |  | inactive | inactive | inactive | inactive |
| Cn1cc(-c2cnn3c(N)c(Br)c([C@@H]4CCCNC4)nc23)cn1 | inactive | inactive |  |  |  | inactive | inactive |  |
| CC(=O)O[C@@]12CO[C@@H]1C[C@H](O)[C@@]1(C)C(=O)[C@H](O)C3=C(C)[C@@H](OC(=O)[C@H](O)[C@@H](NC(=O)OC(C)(C)C)c4ccccc4)C[C@@](O)([C@@H](OC(=O)c4ccccc4)C12)C3(C)C (stereo partly specified) | inactive | inactive |  |  |  | inactive |  | inactive |
| Nc1cccc(CNC(=O)c2ccc(Oc3ccc(OCc4cccc(F)c4)cc3)nc2)c1 | inactive |  | inactive | inactive | inactive | inactive | inactive | inactive |
| CC(C)(O)C1Cc2c(ccc(C(=O)CCc3ccccc3)c2O)O1 (stereo unspecified) | 11.2 µM (active) | 10 µM (active) |  | 10 µM (active) | 11.2 µM (active) | 11.2 µM (active) |  | inactive |
| Cc1cn(CCN2CCN(c3ccccc3-c3cc(C#N)cc(C(=O)NCCCN4CCCC4)c3)CC2)c2ccccc12 | inactive |  | inactive | inactive | inactive |  | inactive | inactive |
| O=C(NCCCNC(=O)c1ccc[nH]c1=O)c1cc(-c2ccccc2)on1 | inactive |  |  |  |  |  | inactive |  |
| C[C@H](Oc1cc(-n2cnc3ccc(CN4CCN(C)CC4)cc32)sc1C(N)=O)c1ccccc1C(F)(F)F | 15.8 µM (active) | inactive | 11.2 µM (active) | 5.01 µM (active) |  | inactive |  | 3.16 µM (active) |
| Cn1ncnc1[C@H]1c2n[nH]c(=O)c3cc(F)cc(c23)N[C@@H]1c1ccc(F)cc1 | inactive | inactive |  | inactive | inactive | inactive |  |  |
| O=C(Nc1nc2cc(C(F)(F)F)cc(NC3CC3)n2n1)c1cccnc1 | inactive | inactive |  | 12.6 µM (active) |  | inactive |  | 10 µM (active) |
| COC1CC(=O)C23C(=O)NC(Cc4c[nH]c5ccccc45)C2C(C)C2(C)OC2C3/C=C/CC(C)CC1O (stereo unspecified) | inactive | inactive | inactive |  | inactive | inactive |  |  |
| CC1CCC(=O)CC(SCC(O)C(=O)O)CCC(=O)O1 (stereo unspecified) | inactive |  | inactive | inactive | inactive | inactive | inactive | inactive |
| Cc1cc(OCCCS(C)(=O)=O)cc(C)c1-c1cccc(COc2ccc(C3=CC(=O)NS3=O)cc2)c1 (stereo unspecified) | inactive | inactive | inactive |  | inactive |  |  | inactive |
| COc1ccc(OC)c(-c2ccc(NC(=O)c3ccncc3F)cc2)c1 | inactive |  | inactive | inactive | inactive | inactive | inactive | inactive |
